Values joined by “and” are separate entries in the source; they are usually repeats but may differ in a detail not shown here. Equal values may be shown once. In all, about 5,500 compounds went through this assay and about 2,000 (36%) were called active. Inconclusive results (about 18%) are left out. Rule as the data show it: active = normalized growth mostly below about 0.91 (no sharp cut-off); inconclusive = no clear call, values can overlap the other calls; inactive = mostly above about 0.92. The list shows a part of the results.
Assay: chemical genetic growth profiling, strain panel (AID 1159580);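 also: tested at 20 µM; growth read once vehicle control cultures reached saturation at 30 °C; 1 = growth at the plate median or of vehicle wells; lower values mean less growth of the strain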
Conditions: S. cerevisiae deletion strains, growth OD

Measured: normalized growth

CNCCCC12CCC(c3ccccc31)c1ccccc12
active: locus YAL026C, strain drs2, active compounds read low 0.768
inactive: locus YAL013W, strain DEP1, active compounds read low 0.974 and 1.01 | locus YAL021C, strain ccr4, active compounds read low 0.931 | locus YAL030W, strain snc1, active compounds read low 0.999 | locus YAL040C, strain CLN3, active compounds read low 1 | locus YBL061C, strain skt5, active compounds read low 0.979 | locus YBR009C, strain hhf1, active compounds read low 0.992 | locus YBR021W, strain FUR4, active compounds read low 0.948 | locus YBR023C, strain chs3, active compounds read low 0.957 | locus YBR171W, strain sec66, active compounds read low 0.99 | locus YBR229C, strain ROT2, active compounds read low 0.974 | locus YBR231C, strain swc5, active compounds read low 0.956 | locus YBR279W, strain paf1, active compounds read low 0.971 | locus YCL011C, strain gbp2, active compounds read low 0.963 | locus YCL016C, strain dcc1, active compounds read low 0.976 | locus YCL029C, strain bik1, active compounds read low 0.994 | locus YCL061C, strain MRC1 (second series), active compounds read low 0.999 | locus YCL069W, strain vba3, active compounds read low 1.01 | locus YCR088W, strain abp1, active compounds read low 0.998 | locus YDL005C, strain med2, active compounds read low 0.972 | locus YDL035C, strain GPR1, active compounds read low 0.998 | locus YDL040C, strain nat1, active compounds read low 0.989 | locus YDL074C, strain BRE1, active compounds read low 0.97 | locus YDL101C, strain DUN1, active compounds read low 0.981 | locus YDL134C, strain PPH21, active compounds read low 0.984 | locus YDL185W, strain tfp1, active compounds read low 0.978 | locus YDL192W, strain arf1, active compounds read low 0.991 | locus YDR001C, strain nth1, active compounds read low 0.975 | locus YDR069C, strain doa4, active compounds read low 0.918 | locus YDR101C, strain arx1, active compounds read low 1.01 | locus YDR137W, strain rgp1, active compounds read low 1.02 | locus YDR159W, strain sac3, active compounds read low 0.95 | locus YDR162C, strain NBP2, active compounds read low 0.996 | locus YDR195W, strain ref2 1.03 | locus YDR297W, strain sur2, active compounds read low 0.975 | locus YDR318W, strain mcm21, active compounds read low 0.973 | locus YDR334W, strain swr1, active compounds read low 0.995 | locus YDR335W, strain msn5, active compounds read low 0.982 | locus YDR363W, strain ESC2, active compounds read low 1.01 | locus YDR388W, active compounds read low 0.983 | locus YDR392W, strain spt3, active compounds read low 0.999 | locus YDR502C, strain sam2, active compounds read low 0.976 | locus YEL003W, strain gim4, active compounds read low 0.978 | locus YEL037C, strain rad23, active compounds read low 0.997 | locus YEL061C, strain CIN8 (second series), active compounds read low 0.975 | locus YEL061C, strain CIN8, active compounds read low 1.01 | locus YER002W, strain NOP16, active compounds read low 1 | locus YER015W, strain faa2, active compounds read low 0.978 | locus YER016W, strain bim1, active compounds read low 0.996 | locus YER110C, active compounds read low 0.989 | locus YER111C, strain swi4, active compounds read low 0.995 | locus YER155C, strain BEM2 (second series), active compounds read low 0.977 | locus YER155C, strain BEM2, active compounds read low 1.01 | locus YER167W, strain BCK2, active compounds read low 0.989 | locus YFR010W, strain ubp6, active compounds read low 0.982 | locus YGL078C, strain dbp3, active compounds read low 0.99 | locus YGL086W, strain mad1, active compounds read low 0.969 | locus YGL167C, strain pmr1, active compounds read low 1 | locus YGL173C, strain kem1, active compounds read low 0.993 | locus YGL227W, strain vid30, active compounds read low 1 | locus YGL240W, strain doc1, active compounds read low 0.989 | locus YGL248W, strain PDE1, active compounds read low 0.964 | locus YGL253W, strain hxk2, active compounds read low 0.988 | locus YGR135W, strain pre9, active compounds read low 0.94 | locus YGR229C, strain SMI1, active compounds read low 0.941 and 0.953 | locus YGR252W, strain gcn5, active compounds read low 0.841 | locus YHR013C, strain ard1, active compounds read low 0.976 | locus YHR027C, strain rpn1, active compounds read low 0.96 | locus YHR030C, strain SLT2, active compounds read low 0.997 and 1.01 | locus YHR079C, strain IRE1 (second series), active compounds read low 0.997 | locus YHR079C, strain IRE1, active compounds read low 1.01 | locus YHR094C, strain hxt1, active compounds read low 0.997 | locus YHR129C, strain ARP1, active compounds read low 0.995 | locus YHR142W, strain chs7, active compounds read low 0.91 | locus YHR200W, strain rpn10, active compounds read low 0.991 | locus YIL066C, strain RNR3, active compounds read low 0.992 | locus YIL073C, strain SPO22, active compounds read low 0.918 | locus YIL125W, strain kgd1, active compounds read low 0.981 | locus YIR030C, strain dcg1, active compounds read low 0.99 | locus YJL092W, strain hpr5, active compounds read low 0.971 | locus YJL095W, strain BCK1 (second series), active compounds read low 0.973 | locus YJL095W, strain BCK1, active compounds read low 0.941 and 0.998 | locus YJL115W, strain asf1, active compounds read low 0.97 | locus YJL129C, strain trk1, active compounds read low 1.01 | locus YJL134W, strain LCB3, active compounds read low 0.982 | locus YJL154C, strain vps35, active compounds read low 0.975 | locus YJL164C, strain tpk1, active compounds read low 0.989 | locus YJL166W, strain qcr8, active compounds read low 0.958 | locus YJL168C, strain set2, active compounds read low 0.998 | locus YJL187C, strain SWE1 (second series), active compounds read low 0.979 | locus YJL187C, strain SWE1, active compounds read low 0.973 | locus YJR043C, strain POL32, active compounds read low 1.01 | locus YJR066W, strain TOR1, active compounds read low 0.949

Source: PubChem BioAssay AID1159580 (chemical genetic matrix, 2015)
